This is a sample that favours compounds with a hit; in the whole collection about 1.2% have one here.
Rv3671c protease: inhibits the M. tuberculosis serine protease Rv3671c. P9WHR9. inhibition, % at 5.96 µM. 320,000 compounds, 0.048% hits; in the data active = inhibition above about 38%;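 also: extracellular domain of Rv3671c used as enzyme; 0% = enzyme with DMSO and 100% = no enzyme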
Target sequence (P9WHR9 whole entry, looked up, the tested form may be a part): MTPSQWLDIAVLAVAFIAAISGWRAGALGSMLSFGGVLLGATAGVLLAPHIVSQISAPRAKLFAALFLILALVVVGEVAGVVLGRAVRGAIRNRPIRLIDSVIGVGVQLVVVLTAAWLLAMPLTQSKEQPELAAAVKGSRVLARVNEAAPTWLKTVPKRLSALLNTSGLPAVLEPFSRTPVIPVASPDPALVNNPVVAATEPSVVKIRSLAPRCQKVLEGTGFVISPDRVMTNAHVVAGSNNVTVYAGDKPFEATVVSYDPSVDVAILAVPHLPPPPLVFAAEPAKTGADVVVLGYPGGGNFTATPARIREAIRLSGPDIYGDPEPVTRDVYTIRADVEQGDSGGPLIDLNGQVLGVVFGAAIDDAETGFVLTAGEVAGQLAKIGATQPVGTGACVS
UGM FP inh: inhibitors of M. tuberculosis UDP-galactopyranose mutase | 320,000 compounds, 0.06% hits | purified UGM, fluorescence polarization probe displacement | AID 504406 | inhibition, % at 10 µM; in the data active = inhibition above about 10%, passing the limit was not always enough
PrP UTR inh: suppresses PrP 5' UTR mRNA reporter expression; cell-based PrP 5' UTR mRNA reporter, plate reader; inhibition, % (test concentration not listed); 340,000 compounds, 0.35% hits; AID 488862; in the data active = inhibition above about 52%; also: 0 = median of the neutral control wells
FadD28 binding: blocks FadD28 binding to the bisubstrate probe; inhibition, % at 12.5 µM; AID 588549; fluorescence polarization; 360,000 compounds, 0.22% hits; in the data active = inhibition above about 8.5%, passing the limit was not always enough
SSB-PriA inh: K. pneumoniae PriA-SSBct interaction inhibition; AlphaScreen SSBct-PriA binding, biotinylated peptide; inhibition, % at 33 µM; 430,000 compounds, 0.6% hits; in the data active = inhibition mostly above about 37%, no sharp cut-off; inactive = mostly below about 20%;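 also: plate controls were negative control peptide for no effect and reference peptide for full effect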
PrPC TRFRET: reduces human prion protein on the cell surface; inhibition, % at 13.8 µM; 370,000 compounds, 0.43% hits; cell surface PrPC, TR-FRET read-out; in the data active = inhibition above about 24%; also: 0% = median of the test wells and 100% = reference compound wells
PrPC confirm: cell surface PrPC inhibition, TR-FRET confirmation; inhibition, % at 13.8 µM; AID 743200; cell surface PrPC level; shares compounds with PrPC TRFRET; 1,500 compounds, 65% hits; in the data active = inhibition above about 25%
LD9 tox: kills or reduces viability of LD9 cells in PrPc counter-screen; 1,500 compounds, 29% hits; AID 743201; LD9 cells cytotoxicity, luminescence viability; shares compounds with PrPC TRFRET; inhibition, % at 13.8 µM; in the data active = inhibition above about 9.5%
* = called active by the depositor; ? = inconclusive; . = no result shown; ! = not active in a repeat.

SMILES	Rv3671c protease	UGM FP inh	PrP UTR inh	FadD28 binding	SSB-PriA inh	PrPC TRFRET	PrPC confirm	LD9 tox
O=C(NCCc1cn2ccccc2n1)c1cc(COc2ccc3ncccc3c2)on1	-2	2	-1	-1	8	25*	40*	49*
O=C(NCCn1ccnc1C1CC1)c1ccc(Cl)s1	.	.	.	.	-13	.	.	.
Cc1cc(C(=O)N2CCC(CSC3=NCCS3)CC2)c(C)o1	.	.	.	.	-3	.	.	.
CC1CCN(S(=O)(=O)c2ccc(NC(=O)c3ccncc3)cc2)CC1	-8	-2	-20	-6	-4	2	.	.
CCCCC(=O)OCC(=O)C1(O)Cc2c(O)c3c(c(O)c2C(OC2CC(NC(=O)C(F)(F)F)C(O)C(C)O2)C1)C(=O)c1c(OC)cccc1C3=O (centres undefined)	.	.	-40	?	-11	-24	.	.
C[C@H]1COc2c3ccc(I)cc3nn21	.	.	.	.	.	47*	70*	-6
O=C(NCc1nc2ccccc2[nH]1)c1cccc([N+](=O)[O-])c1	.	.	.	.	9	.	.	.
C=Cc1cc2c(cc1O)CCC1C2CCC2(C)C(O)CCC12 (centres undefined)	.	.	-26	-2	-11	29*	11	-4
O=C(NCc1cc(-c2ccncc2)n(C2CCCC2)n1)c1ccccc1Br	.	.	.	.	-1	.	.	.
CCOc1ccccc1C(=O)NN=Cc1cccc2cccnc12	.	.	.	.	25	.	.	.
COc1ccc(C(=O)NCc2ccc3c(c2)cc(C)n3C)cc1OC	1	5	30	2	-1	45*	8	-1
CCOC(=O)CC(=O)CSc1ncnc2c1oc1ccccc12	-1	3	-17	-3	-5	58*	19	-7
CN1CCc2cc(C(CNS(=O)(=O)c3ccc4c(c3)CCCC4)N(C)C)ccc21 (centres undefined)	.	.	.	.	53	.	.	.
CC(=O)c1ccc(CCCCCCCCCC(=O)O)s1	-3	-1	1	-2	0	76*	68*	-10
O=C(NCC[C@@H](CCO)c1ccccc1)Nc1ccc2c(c1)OCO2	.	.	.	.	-7	.	.	.
CCOC(=O)C1=C(CS(=O)(=O)c2ccc(F)cc2)NC(=O)NC1c1cc(OC)ccc1OC (centres undefined)	.	.	.	.	8	.	.	.
O=C(c1cccc(N2C(=O)CCC2=O)c1)N(Cc1cccnc1)c1nc2cc3c(cc2s1)OCCO3	.	.	.	.	-14	.	.	.
Cc1ccc(S(=O)(=O)N2CCN(CC(O)c3ccccc3)CC2)cc1C (centres undefined)	2	0	-28	-3	6	57*	6	-5
O=C(c1ccc(CSc2nc3ccncc3[nH]2)cc1)N1CCN(c2cccc(Cl)c2)CC1	1	-3	-5	-9	20	31*	40*	9.4*
COc1ccc(OC(F)(F)F)cc1CC1(C)C(=O)Nc2ccc(S(=O)(=O)NC3CCCCC3)cc21 (centres undefined)	.	.	.	-4	.	36*	29*	-1
COc1ccc(-c2cnc(SCC(=O)Nc3ccc4c(c3)OCO4)n2Cc2ccco2)cc1	.	.	-9	-2	10	25*	19	9.3*
COc1ccc(CC(=O)NC(c2ccccc2)c2ccc(C)cc2)c(OC)c1 (centres undefined)	-2	0	-26	-3	-4	30*	28*	-9
COC(=O)C1=C(c2ccc(F)cc2OCc2ccccc2)C[C@@H]2CC[C@H]1N2C(=O)NCc1ccc(Br)cc1	-22	3	-14	-6	-16	4	.	.
COc1ccc2nc(NC(=O)c3cccs3)sc2c1	-9	-1	.	-2	-6	27*	15	4
Cc1ccc(C(=O)CSc2ncnc3sc4c(c23)CCCC4)s1	.	.	.	.	-5	.	.	.
SMILES	Rv3671c protease	UGM FP inh	PrP UTR inh	FadD28 binding	SSB-PriA inh	PrPC TRFRET	PrPC confirm	LD9 tox
Cn1nnnc1SCc1nc2scc(-c3ccc(Cl)cc3)c2c(=O)[nH]1	-9	1	-30	-4	-18	32*	26*	6
COc1cc(/C=C2/SC(=S)N(Cc3ccccc3)C2=O)cc(Cl)c1O	-105	-12	.	-1	-10	-4	.	.
O=C(NC1CCCC1)C(c1ccncc1)N(Cc1ccccc1)C(=O)c1ccc(-c2ccccc2)[nH]1 (centres undefined)	-7	-2	-13	-11	27	26*	18	-9
CCCCCCSc1ccc(-c2nc3ccc(Cl)cn3c2NCCCC)cc1OC	2	.	-11	-4	-16	33*!	9	0
CCC(=O)NC(c1ccc(Cl)cc1Cl)c1ccc2cccnc2c1O (centres undefined)	11	0	19	-4	-4	28*	21	25*
c1ccc(CNc2ccc(NCc3ccccc3)nn2)cc1	.	.	.	.	-14	.	.	.
Nc1c(C(=O)Nc2ccc3c(c2)OCCO3)nnn1Cc1cccc(Br)c1	-14	2	-70	-2	-8	29*	21	-4
O=c1[nH]c(=O)n(Cc2ccco2)c2c1C(C(F)(F)F)(C(F)(F)F)N=C(CCc1ccccc1)N2	9	3	.	-2	-4	56*	72*	2
Cc1cc(SCC(=O)Nc2ccc3c(c2)OCCO3)nc2ccccc12	.	.	.	.	-11	.	.	.
COc1ccc2ccccc2c1CCC(=O)N1CC(n2cc(COc3ccccc3)nn2)C1	.	.	.	.	2	.	.	.
Cc1cc(S(=O)(=O)C(CNC(=O)COc2ccccc2C)c2cccs2)ccc1F (centres undefined)	.	.	.	.	-7	.	.	.
COc1ccc(C=c2sc(=C(C#N)C(=O)NCc3ccco3)n(-c3ccccc3)c2=O)cc1	.	.	.	.	9	.	.	.
CC(C)Cc1ccc(C(C)C(=O)Nc2cccnc2)cc1 (centres undefined)	-10	4	-20	1	-10	13	.	.
COc1cc(C(=O)NNC(=O)c2cc(-c3ccccc3)n[nH]2)cc(OC)c1C	-1	0	10	-7	4	26*	9	-4
O=C(O)c1cc(NN=Cc2ccc(N3CCOCC3)s2)ccc1Cl	.	.	.	.	0	.	.	.
C/C(N)=C(/C#N)C(=O)CSc1nc2ccccc2c(=O)n1Cc1ccc(F)cc1	-26	6	.	-1	-11	-2	.	.
O=C(O)c1ccccc1C(=O)Nc1ccccc1NC(=O)c1ccccc1C(=O)O	1	-1	.	-1	-3	-5	.	.
CCC(=O)NC(c1ccc(C)cc1)c1ccc2cccnc2c1O (centres undefined)	10	-2	16	-3	-4	30*	31*	28*
CCOC(=O)N1CCN(C(=O)/C(=C/c2ccc(OC)c(OC)c2)NC(=O)c2ccccc2)CC1	3	0	-33	-3	-20	29*	-1	-4
C=CC(=O)N1C/C(=C/c2ccc(F)cc2)C(=O)/C(=C\c2ccc(F)cc2)C1	.	.	39	2	23	41*	9	75*
COc1cc2[nH]cc(C(=O)NCCc3ccccc3)c(=O)c2cc1OC	-15	-1	-12	-6	6	8	.	.
CC(C)C[C@@H](CN1CCC[C@H]1CN1C(=O)C(=O)NC[C@@H]1Cc1ccccc1)N1C[C@H](Cc2ccc(O)cc2)N(CC2CCCCCC2)C(=O)C1=O	.	.	.	.	.	26*	24	1
CC(C)Nc1ncnc2ccc(Br)cc12	-3	2	-5	-4	-6	25*	34*	5
O=C(Nc1ccccc1)N1CCC(CSC2=NCCS2)CC1	.	.	.	.	-5	.	.	.
COc1ccc2[nH]c3c(=S)nc[nH]c3c2c1	4	0	-25	-1	-3	85*	104*	1

Bioassay records as filed in PubChem.
